molecular target: T1, Aurora kinase A (Homo sapiens) (UniProt O14965); details: Compound concentration 20.0 uM, Protein concentration 2.0 uM, Result type QC Liability
T1 sequence (whole entry): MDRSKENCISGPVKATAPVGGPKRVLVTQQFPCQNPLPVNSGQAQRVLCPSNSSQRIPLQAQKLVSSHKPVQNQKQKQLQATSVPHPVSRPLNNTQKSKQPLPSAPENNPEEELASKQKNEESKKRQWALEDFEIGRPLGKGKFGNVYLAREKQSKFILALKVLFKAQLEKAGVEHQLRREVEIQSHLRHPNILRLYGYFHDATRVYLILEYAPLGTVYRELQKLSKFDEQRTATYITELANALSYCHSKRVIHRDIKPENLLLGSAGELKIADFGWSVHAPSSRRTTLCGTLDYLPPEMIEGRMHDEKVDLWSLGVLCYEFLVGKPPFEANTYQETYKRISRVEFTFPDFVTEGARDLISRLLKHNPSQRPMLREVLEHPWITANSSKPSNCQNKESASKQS

Structure (SMILES)	ΔTm [°C]
O=C1CN(c2ccccc2F)C(NCCN2CCOCC2)=C1c1nc2cc(Br)ccc2c(=O)[nH]1	0.17
CCN(CC)C/C=C/C(=O)Nc1cc2c(Nc3ccc(F)c(Cl)c3)ncnc2cc1OCC1CC1	1.29
Cn1cc(Nc2nccc(N3CC4CCC(C3)N4C(=O)[C@@H]3CC3(F)F)n2)cn1	8.08
O=C(Cc1ccccc1[N+](=O)[O-])Nc1ccc(-c2ccc(C(O)(C(F)(F)F)C(F)(F)F)cc2F)cc1	-1.59
N=C(N)NCCC[C@H](NC(=O)CC1(CC(=O)N2CCN(C(c3ccccc3)c3ccccc3)CC2)CCCC1)C(=O)NCc1ccccc1	-0.79
COC(=O)c1sccc1S(=O)(=O)Nc1ccc(Nc2ccccc2)cc1OC	-2.34
O=C(O)CCC/C=C\C[C@@H]1[C@@H](/C=C/[C@@H](O)COc2cccc(C(F)(F)F)c2)[C@H](O)C[C@@H]1O	-0.25
CC(C)(O)CNC(=O)N1C(=O)N(c2cccc(C(F)(F)F)c2)C2=C(C(=O)CC2)[C@@H]1c1ccc(C#N)cc1	-0.16
O=C(Nc1snnc1C(=O)Nc1ccc(N2CCCC2)cc1)c1cncc(C(F)(F)F)c1	-0.75
CCc1c(-c2ccc3[nH]ncc3c2)cnc(N)c1-c1ccc(O)cc1	3.28
COc1cc(-c2cc3ncccc3c(O[C@@H](C)[C@H]3CNC(=O)C3)n2)cc(OC)c1OC	2.08
Cc1cccc(-c2nn3c(c2-c2ccnc4ccc(C(N)=O)cc24)CCC3)n1	-0.95
Cc1[nH]nc(C(F)(F)F)c1Cc1sc2c(c1C(=O)N1C[C@](C)(O)CO1)c(=O)n(C)c(=O)n2C(C)C	-0.32
O=C(NCCN1CCOCC1)c1ccc2nn(CCOc3ccc(Cl)cc3)cc2c1	0.05
COc1c(NC(=O)c2cc3cccc(Oc4ccnc(C(=O)N5CCN(C)CC5)c4)c3n2C)cc(C(C)(C)C)cc1NS(C)(=O)=O	-1.1
CC(C)N(C(=O)C1CCOCC1)c1cc(F)c(Oc2ncc(Cn3nccn3)cc2C(F)(F)F)cc1C(=O)O	-0.1
Cc1cc(NC(=O)c2cccc(NC(=O)/C=C/CN(C)C)c2)ccc1Nc1nccc(-c2cccnc2)n1	5.38
CN1CC(=O)N(C)c2cnc(Nc3ccc(NC(=O)Nc4cccc(C(=O)O)c4)cc3)nc21	2
N[C@@H]1CCCN(c2c(/C=C3\SC(=O)NC3=O)cccc2-c2ccccc2)C1	-0.48
CCCCCCCC/C=C\CCCCCCCC(=O)NCCO	-2.91

Structure (SMILES)	ΔTm [°C]
CNC(=O)c1cccc(-c2ccc3c(N4CCOC[C@@H]4C)nc(N4CCOC[C@@H]4C)nc3n2)c1	0.91
Cc1cc(C2CCCNC2)ccc1Nc1ncc(Br)c(NCc2cccc3c2C(C)(C)C(=O)N3)n1 (centres undefined)	3.81
CCC(=O)N[C@H]1CC[C@@H](C(=O)N(C)c2ccc(-c3nc4ccccc4o3)cc2)C1	0.03
Cc1nn(-c2nc3ccc(Cl)c(Cl)c3[nH]2)c(O)c1C1OC(=O)c2ccccc21 (centres undefined)	0.71
CC(C)(C)NC(=O)c1cncn1C1CCN(c2ccc(-c3nnc(C(F)(F)F)o3)cn2)CC1	0.23
CN[C@@H](C)C(=O)N[C@H](C(=O)N1CCC[C@H]1C(=O)N[C@@H]1CCCc2ccccc21)C1CCCCC1	-0.97
CC1(C)C[C@@H]1C(=O)N/C(=C\CCCCSC[C@H](N)C(=O)O)C(=O)O	-0.41
CNc1nc(-c2ccc3c(N)n[nH]c3c2)cc(N2C[C@@H](C(=O)NC3CCCCC3)CC[C@H]2C)n1	2.89
CCNC1=N[C@@H]2[C@@H](O)[C@H](O)[C@@H](CO)O[C@@H]2S1	-0.73
CCOc1ccc(S(=O)(=O)Nc2ccc(Cl)cc2C#Cc2cnc(C(=O)O)cc2OC)c2ncccc12	-2.25
CN(C)[C@H]1CC[C@H](Nc2ncc3ncnc(Nc4ccc(F)c(Cl)c4)c3n2)CC1	0.2
COc1ncc(-c2cc(-c3ncc(CN4C[C@@H](C)O[C@@H](C)C4)o3)c3cn[nH]c3c2)cc1NS(C)(=O)=O	1.26
COc1ccccc1Nc1nc(-c2nn(Cc3c(F)cc(OCCCO)cc3F)c3ccccc23)ncc1OC	-0.7
CCOC(=O)N1CCC(CN(Cc2ccc(Cl)cc2)Cc2ccc([N+](=O)[O-])s2)C1 (centres undefined)	-0.41
COc1ccc(CSc2nnc(-c3ccc4ncsc4c3)o2)cc1C(F)(F)F	1.22
O=C(Nc1ccc(C(O)(C(F)(F)F)C(F)(F)F)cc1)c1ccc(C(F)(F)F)cc1	0
COc1cc(-c2cncc(-c3ccc(N4CCN(C(C)C)CC4)cc3)c2C)cc(F)c1C(=O)N1CCCC1	-0.62
CN1CCN(C(=O)c2ccc3cc2OCCOCCNc2ccn4ncc-3c4n2)CC1	3.85
CC(C)Nc1ncnc2cc(OCc3cccc([S@@](C)(=N)=O)c3)c(Br)cc12	4.25

Source: ChEMBL document CHEMBL5308504, “Tm Shift (DSF) assay results for EUbOPEN Chemogenomics Library” (2023)
